Screens: PubChem, National Center for Advancing Translational Sciences (NCATS)
NPC1 promoter act: activators of NPC1 promoter; Huh7 NPC1 promoter luciferase reporter, 24 h; Potency, µM (top dose mostly 9.22 µM), for inactives: at the highest dose activation, usual class: activators; actives 2.4% (n = 320,000); note: % of control where 0% means no effect; nearly all actives have a fitted effect of over 60% in size
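In 1536-well qHTS, Huh7 cells harboring an NPC1 promoter–luciferase construct received compound for 24 h; activation was quantified by luminescence following luciferase reagent addition.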
KinaseGlo FLuc: counter-screen: inhibitors of Kinase-Glo firefly luciferase; actives 0.28% (n = 200,000); Kinase-Glo luciferase, ATP luminescence, 8 min; Potency, µM (titrated, usually from 38.3 µM), without a hit: top-dose activity change, negative = inhibition, most hits filed as inhibitors; note: % is set by controls: 0 for no effect and ±100 for the full control effect; nearly all actives have a fitted effect of over 60% in size
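Light output from Kinase-Glo luciferase with luciferin and 10 uM ATP in 50 mM imidazole pH 7.2, KCl, MgCl2, Tween 20, BSA; compound pin-delivered, 8-min ambient incubation, then luminescence read.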
Rab9 prom act: Rab9 promoter activation | actives 2.8% (n = 320,000) | Potency, µM (titrated, usually from 9.22 µM), for inactives: at the top dose activation, negative = inhibition, actives largely listed as activators | Huh7 Rab9 promoter-luciferase reporter, luminescence, 24 h; note: % of control where 0% means no effect; nearly all actives have a fitted effect of over 60% in size
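Steps: seed 1500 Huh7 Rab9-luc cells per well, rest 2 h at 37 °C; add compound in DMSO; incubate 24 h; add luciferase reagent, 10 min ambient; read luminescence.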
SMN2 splice up: enhancers of SMN2 splice variant expression; Potency, µM (highest dose often 46.1 µM), without a hit: at the highest dose activity change, positive = activation, actives largely listed as activators; AID 1458; actives 2.8% (n = 210,000); HEK293 SMN2-luciferase splicing reporter, luminescence, 30-36 h; note: % of control where 0% means no effect; nearly all actives have a fitted effect of over 55% in size
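qHTS luciferase splicing reporter: luminescence rises when SMN2 exon 7 is included in transfected HEK293 cells. Compound exposure lasted 30-36 h at 37C, with 4.5 mM final sodium butyrate as control, followed by a ONE-Glo read.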
ELG1 genotox: genotoxicity induction in ELG1-luciferase HEK293T cells. HEK293T ELG1-luciferase reporter, luminescence, 16 h. AID 504466. actives 1.3% (n = 330,000). Potency, µM (highest dose often 46 µM), inactives show at the top dose activity change, positive = activation, usual class: activators; note: % of control where 0% means no effect; nearly all actives have a fitted effect of over 60% in size
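HEK293T cells expressing luciferase-tagged ELG1 were treated with compound or DMSO for 16 hr at 37°C. Luciferase activity was then read after 30 min with ONE-Glo at room temperature; rising signal flags genetic stress.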
FLuc modulator: inhibits or activates purified firefly luciferase, miR-21 counter-screen | AID 588342 | purified FLuc, Km substrates, luminescence inhibition | Potency, µM (series often up to 57.5 µM), for inactives: top-dose activity change, negative = inhibition, hits mostly inhibitors | actives 6.9% (n = 360,000) | P08659;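 note: plate controls were vehicle for no effect and reference inhibitor for full effect; nearly all actives have a fitted effect of over 55% in size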
Target sequence (P08659 whole entry, looked up): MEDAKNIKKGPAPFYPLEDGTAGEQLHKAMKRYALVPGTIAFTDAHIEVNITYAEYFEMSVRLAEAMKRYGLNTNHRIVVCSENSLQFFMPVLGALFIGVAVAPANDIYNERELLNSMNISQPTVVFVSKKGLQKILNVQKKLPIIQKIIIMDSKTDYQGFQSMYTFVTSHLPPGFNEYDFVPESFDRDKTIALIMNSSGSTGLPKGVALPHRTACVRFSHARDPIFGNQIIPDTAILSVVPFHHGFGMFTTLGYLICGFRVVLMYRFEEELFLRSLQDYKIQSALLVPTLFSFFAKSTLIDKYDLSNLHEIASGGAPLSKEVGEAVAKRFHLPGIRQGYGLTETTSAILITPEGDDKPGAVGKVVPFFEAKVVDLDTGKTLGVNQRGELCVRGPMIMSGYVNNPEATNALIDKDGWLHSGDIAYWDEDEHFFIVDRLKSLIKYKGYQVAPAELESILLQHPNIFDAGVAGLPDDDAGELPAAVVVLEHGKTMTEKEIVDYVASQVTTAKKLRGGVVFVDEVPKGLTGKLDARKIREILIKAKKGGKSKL
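Purified P. pyralis luciferase (10nM final) with 10uM D-luciferin and 10uM ATP (Km levels) in 50mM Tris acetate pH 7.5, 10mM Mg acetate, 0.01% Tween-20, 0.05% BSA; qHTS 6-point titration, ~60 µM downward; luminescence read.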
* = called active by the depositor; [ ] = another dose, or the depositor's remark. Most compounds without a hit are left out; they make up all but 7.3% or so of the library. Calls come from the whole dose curve; as a rule, active = well fitted curve in the direction sought with a large enough effect; inconclusive = small, poorly fitted or top-dose-only effect, or another doubt; inactive = no such curve, though single readings can be large; an effect the other way counts as inactive or inconclusive. Potency is the fitted concentration of half-maximal effect.

Results for Cn1c2ccccc2c(=O)c2cc(C#CC3(O)CCCCC3)ccc21 ?
NPC1 promoter act: inconclusive; Rab9 prom act: inconclusive; ELG1 genotox: 0.116µM*; FLuc modulator: 0.0757µM*

Results for O=C(NCc1cccc(Cl)c1)NCc1noc2ccccc12 ?
FLuc modulator: -11.2%

What do the screens show for `O=C(CCCOc1ccccc1)N1CCCCC1`?
NPC1 promoter act: 0.501µM*; KinaseGlo FLuc: -29.2%; Rab9 prom act: inconclusive; SMN2 splice up: 2.51µM*; ELG1 genotox: 0.461µM*; FLuc modulator: 1.51µM*

Results for COc1cccc(N2CCN(C(=O)Cn3ncc4c3-c3ccccc3OC4)CC2)c1 ?
SMN2 splice up: -1.4%; FLuc modulator: 3.6%

What do the screens show for `O=C(N/N=C/c1ccccn1)c1ccco1`?
NPC1 promoter act: 4.8%; KinaseGlo FLuc: -3.5%; Rab9 prom act: 1.6%; SMN2 splice up: 1.4%; ELG1 genotox: 6.3%; FLuc modulator: inconclusive

Results for COCCN=C1NN=C(c2ccc(NC(C)=O)cc2)CS1 ?
NPC1 promoter act: 3.8%; KinaseGlo FLuc: 2.8%; Rab9 prom act: 12.2%; SMN2 splice up: 11.4%; ELG1 genotox: -6.3%; FLuc modulator: -13.8%

What do the screens show for `CCOC(=O)c1ccccc1NC(=O)Cn1nnc2sc3c(c2c1=O)CCCC3`?
SMN2 splice up: -1.4%; FLuc modulator: -9.8%

How did Cc1ccc(NC(=O)/C(C#N)=C/c2cccs2)c(C)c1 do in these assays?
NPC1 promoter act: 2µM*; KinaseGlo FLuc: 4.3%; Rab9 prom act: 3.55µM*; SMN2 splice up: 12.6µM*; ELG1 genotox: inconclusive; FLuc modulator: -15.3%

How did O=C(NCCOc1ccccc1Cl)c1cc(F)c(F)cc1Cl do in these assays?
NPC1 promoter act: 2.82µM*; Rab9 prom act: 2.24µM*; ELG1 genotox: inconclusive; FLuc modulator: 5.36µM*

What do the screens show for `Cc1cccc(CNc2ncnc3ccc(-c4cccc(C)c4)cc23)c1`?
NPC1 promoter act: 1.5%; Rab9 prom act: -1.5%; FLuc modulator: -3.8%

How did COc1ccc2[nH]cc(C=O)c2c1 do in these assays?
NPC1 promoter act: 8.4%; KinaseGlo FLuc: 0.2%; Rab9 prom act: -4.3%; SMN2 splice up: -13.6%; ELG1 genotox: -1.7%; FLuc modulator: -1.7%

Results for COC(=O)c1cc(OC)c(OC)c(OC)c1NC(=O)c1cc(=O)n(C)c(=O)n1C ?
SMN2 splice up: 1.4%; FLuc modulator: -6.5%

Results for CC(=O)Nc1ccc(NC(=O)c2sc3nc4n(c(=O)c3c2C)CCCCC4)cc1 ?
NPC1 promoter act: -8.4%; KinaseGlo FLuc: 2.9%; Rab9 prom act: -4.2%; SMN2 splice up: -24.1%; ELG1 genotox: -8.0%; FLuc modulator: -0.9%

How did Cc1ccc(Nc2nc(CSc3nnc(-c4ccccc4C)n3C)cs2)cc1 do in these assays?
NPC1 promoter act: inconclusive; Rab9 prom act: inconclusive; ELG1 genotox: 3.3%; FLuc modulator: 1.9µM*

What do the screens show for `Cc1c2cnn(CC(=O)NCc3ccc(F)cc3)c(=O)c2c(C)n1Cc1cccc(Cl)c1`?
SMN2 splice up: -1.8%; FLuc modulator: -2.3%

Results for COCCCNC(=O)CCCCn1c(=O)c2ccccc2n(CC(=O)Nc2ccc(C)cc2C)c1=O ?
SMN2 splice up: 0.0%; FLuc modulator: -4.0%

Results for COc1cccc(NS(=O)(=O)c2ccc3c(c2)N(C)C(=O)CC(=O)N3C)c1 ?
FLuc modulator: -2.0%

What do the screens show for `Cc1oc(/N=C/c2cccc3ccccc23)c(C#N)c1C`?
NPC1 promoter act: 0.2%; KinaseGlo FLuc: 13.2%; Rab9 prom act: 0.9%; SMN2 splice up: -0.4%; ELG1 genotox: -1.6%; FLuc modulator: -7.9%

Results for C=CCN=C1NN=C(c2ccc3c(c2)OCCO3)CS1 ?
NPC1 promoter act: 1µM*; KinaseGlo FLuc: 10µM*; Rab9 prom act: 0.447µM*; SMN2 splice up: -27.3%; ELG1 genotox: 0.58µM*; FLuc modulator: 0.675µM*

How did CC(C)CCNC(=O)c1cccc(C(=O)NCCC(C)C)c1 do in these assays?
NPC1 promoter act: -0.7%; KinaseGlo FLuc: -1.6%; Rab9 prom act: -0.3%; SMN2 splice up: -10.4%; ELG1 genotox: 2.3%; FLuc modulator: -0.9%

What do the screens show for `Cc1scc(C(=O)NNC(=O)CCC(=O)O)c1C`?
NPC1 promoter act: -6.6%; KinaseGlo FLuc: -1.8%; Rab9 prom act: -2.9%; ELG1 genotox: 0.4%; FLuc modulator: 0.5%

Results for CCN(C(=O)CSc1nc2ccccc2n1Cc1ccc(C(=O)OC)cc1)c1ccccc1 ?
FLuc modulator: -3.0%

Results for CCCc1ccc(-c2ccc(C(=O)Oc3ccc(Br)cc3)cc2)nc1 ?
SMN2 splice up: 3.9%; FLuc modulator: -3.9%

How did Cc1ccc(-n2ncc3c(NCc4cccnc4)ncnc32)cc1C do in these assays?
NPC1 promoter act: 2.24µM*; Rab9 prom act: inconclusive; ELG1 genotox: 9.2µM*; FLuc modulator: 4.78µM*

How did O=C(Nc1nnc(C2CCCO2)s1)c1cccs1 (configuration not stated) do in these assays?
NPC1 promoter act: 28.9%; KinaseGlo FLuc: -4.8%; Rab9 prom act: 15.1%; SMN2 splice up: 12.6µM*; ELG1 genotox: inconclusive; FLuc modulator: inconclusive

What do the screens show for `C=CC1=C2C=C(C3CC3)N(CCCCO)C=C2C(=O)C(C)(OC(=O)c2ccco2)C1=O` (configuration not stated)?
KinaseGlo FLuc: -2.4%[7.66 µM]; SMN2 splice up: -1.6%[9.22 µM]

What do the screens show for `O=C(Nc1nsc(-c2ccccc2)n1)c1cccs1`?
NPC1 promoter act: 1.58µM*; KinaseGlo FLuc: inconclusive; Rab9 prom act: 1.12µM*; SMN2 splice up: 3.16µM*; ELG1 genotox: 0.581µM*; FLuc modulator: 4.26µM*

How did Cc1ccc(Cl)cc1-n1ncc2c(NCc3ccc(F)cc3)ncnc21 do in these assays?
FLuc modulator: -10.8%

Results for COc1ccc(/C=C2\S/C(=N/S(=O)(=O)c3cccs3)NC2=O)cc1 ?
NPC1 promoter act: -4.1%; KinaseGlo FLuc: 2.3%; Rab9 prom act: -0.6%; SMN2 splice up: 8.6%; ELG1 genotox: -0.7%; FLuc modulator: 19µM*

Results for COc1ccc(CCn2c(C)cc(C(=O)COC(=O)c3cnccn3)c2C)cc1 ?
NPC1 promoter act: -1.4%; Rab9 prom act: 1.6%; ELG1 genotox: -3.7%; FLuc modulator: 4.8%

What do the screens show for `CCCn1c(C)cc(C(=O)COC(=O)c2nccnc2N)c1C`?
NPC1 promoter act: 1.12µM*; KinaseGlo FLuc: -9.7%; Rab9 prom act: 0.447µM*; SMN2 splice up: 10µM*; ELG1 genotox: inconclusive; FLuc modulator: 3.38µM*

How did CCOC(=O)CSC1=NC(=O)/C(=C\c2ccc(Cl)cc2)S1 do in these assays?
NPC1 promoter act: -19.7%; KinaseGlo FLuc: -1.6%; Rab9 prom act: -7.6%; ELG1 genotox: inconclusive; FLuc modulator: 10.7µM*

What do the screens show for `CCN(CC)c1ccc(/C=C2/C(=O)c3ccc(C(=O)O)cc3C2=O)cc1`?
NPC1 promoter act: -1.5%; KinaseGlo FLuc: -11.0%; Rab9 prom act: -6.0%; SMN2 splice up: -2.2%; ELG1 genotox: inconclusive; FLuc modulator: 0.477µM*
